Sampled rows, rich in hits. Any-hit rate of the full collection: about 1.8%.
RN4220 kill: kills Staphylococcus aureus RN4220; S. aureus RN4220 growth, OD600, 16 h; inhibition, % (concentration not given with the values); 330,000 tested, 0.33% active; AID 1259311; in the data active means inhibition above about 85%;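 further: plate controls were untreated cells for no effect and reference antibiotic for full effect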
PfHsp40 rescue: restores yeast growth despite PfHsp40 toxicity. S. cerevisiae expressing PfHsp40, growth rescue, ATP luminescence. growth rescue, % at 12.5 µM. 340,000 tested, 0.68% active. AID 504582; in the data active means growth rescue above about 28%, passing the limit was not always enough;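 further: yeast W303a lacking pdr1 and pdr3 grown in galactose medium; growth measured after three days at 30 °C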
Sa ugtP lethal: growth inhibition of S. aureus ugtP deletion strain; S. aureus RN4220 ugtP deletion, OD600 growth, 16 h; growth inhibition, % (concentration not given with the values); 330,000 tested, 0.54% active; AID 1259309; in the data active means growth inhibition above about 68%;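 further: plate controls were untreated wells for no effect and antibiotic for full effect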
PrPC surface inh: cell surface PrPC inhibition, primary TR-FRET screen. P04156. TR-FRET read-out. inhibition, % at 13.8 µM. 370,000 tested, 0.43% active. AID 720596; in the data active means inhibition above about 24%; further: 0% = median of the test wells and 100% = reference compound wells
DUSP3 inh: inhibitors of human VHR1 phosphatase (DUSP3); 290,000 tested, 0.52% active; AID 1654; recombinant VHR phosphatase, pNPP absorbance; inhibition, % at 13.3 µM; in the data active means inhibition above about 50%
Target sequence (P51452 whole entry, looked up): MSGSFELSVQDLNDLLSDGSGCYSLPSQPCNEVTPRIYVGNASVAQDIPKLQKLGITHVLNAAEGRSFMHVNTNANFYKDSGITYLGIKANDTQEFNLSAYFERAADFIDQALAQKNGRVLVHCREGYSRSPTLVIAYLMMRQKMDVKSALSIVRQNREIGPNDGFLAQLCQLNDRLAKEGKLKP
Starred values were filed as active, the others as inactive; . = no result given.

SMILES	RN4220 kill	PfHsp40 rescue	Sa ugtP lethal	PrPC surface inh	DUSP3 inh
Cc1ccc(C(=O)N2CCN(c3ccccn3)CC2)cc1[N+](=O)[O-]	0	6	2	11	20
O=C(Nc1ccccc1C(=O)Nc1nnc(C(F)(F)F)s1)c1ccccc1Cl	88*	-1	90*	12	13
CCC1=C(OC(=O)N(CC)CC)N2C(=O)OC(=NCC3CC3)[C@]2(Cc2ccccc2)C2C1=CCC1C(=O)N(CC)C(=O)C12 (stereo not given in full)	2	.	1	.	.
Cc1ccc(N2CCN(N=C/C=C/c3ccccc3)CC2)cc1	6	.	2	.	.
CCc1nc(N2CCN(C(=O)c3ccco3)CC2)c2oc3ccccc3c2n1	24	0	-4	3	52*
CCn1cc(C(=O)O)c(=O)c2cnc(N3CCN(C(=S)NC(=O)c4ccccc4Cl)CC3)nc21	99*	.	94*	.	13
C(=NNc1nnnn1-c1ccccc1)c1ccncc1	1	.	8	.	.
CCOc1ccc(C2CC=C(C(=O)O)C(c3ccc(Cl)cc3)N2S(=O)(=O)c2ccc(C)cc2)cc1 (stereo not given)	18	.	-12	.	.
COc1ccc(C(=O)N/N=C/c2cccc3cccnc23)cc1	.	-1	.	18	20
O=[N+]([O-])c1ccc(-c2nc(Nc3cccc(O)c3)c3ccccc3n2)cc1	85*	0	83*	-34	23
Cc1cc2c(=Cc3ccc(N(C)C)cc3)c3ccccc3n2[n+]1C	.	180*	.	-34	.
O=C(NC(Cc1ccccc1)C(=O)O)c1c(F)c(F)c(F)c(F)c1F (stereo not given)	3	.	5	.	.
CCc1cc2cc(C)c(C)cc2nc1SCC(=O)Nc1cc(C)on1	6	0	6	-1	-8
Cc1cc(C(C)(C)C)cc(C)c1Cn1c2[n+](c3ccc(C(F)(F)F)cc31)CCCCC2	101*	2	100*	8	17
c1ccc(CSc2ccc(-c3ccco3)nn2)cc1	4	1	5	15	16
Clc1ccc2c(N/N=C/c3ccccc3Br)ccnc2c1	.	2	.	2	33
COc1ccc(C)cc1N(CC(=O)NN=Cc1ccccc1C(=O)O)S(=O)(=O)c1ccccc1	1	.	-6	.	.
CCCc1ccc(Oc2cn[nH]c2-c2ccc(O)cc2O)cc1	67	181*	90*	2	32
Cc1ccc(-n2c(C)cc(/C=C3\SC(=O)NC3=O)c2C)cc1	2	1	6	-9	-7
CCc1ccc([C@@H]2CC=C(C(=O)O)[C@H](c3ccc(C)cc3)N2S(=O)(=O)c2ccc(C)cc2)cc1	68	14	45	-2	.
CC(C)C(=O)NNS(=O)(=O)c1ccccc1[N+](=O)[O-]	5	55*	0	-3	-4
Cc1ccc(S(=O)(=O)N(C)N=O)cc1	99*	0	99*	3	.
O=C(Nc1ccc2c(c1)CCC2)c1cc2ccccc2o1	7	132*	4	2	20
C[C@@]12CCC=C[C@H]1[C@H](c1ccc3ccccc3c1Br)N(Cc1ccccc1)C2=O	.	65*	.	-6	7
O=C1CC(c2ccccc2)c2cccc(F)c21 (stereo not given)	4	39*	6	7	18
SMILES	RN4220 kill	PfHsp40 rescue	Sa ugtP lethal	PrPC surface inh	DUSP3 inh
CC(O)Cc1cn(CC(=O)NCCCCCCCCCCC(=O)N2CCNCC2)nn1 (stereo not given)	6	.	3	.	.
CC1CCN(CC(=O)n2c3c(c4ccccc42)CCCC3)CC1	4	-2	7	1	29
CC(=O)C1=C(C)N(CC2CC2)C(=O)NC1c1ccccc1 (stereo not given)	1	.	-11	.	.
CCOc1ccc(C(CC)=NNC(=O)C2(C)CC2(Br)Br)cc1 (stereo not given)	3	.	-7	.	.
CC(=NCc1cccnc1)c1c(O)n(-c2ccccc2C)c(=O)[nH]c1=O	1	-2	1	3	20
CCOc1cc(/C=C(\C#N)C(=O)Nc2cccc(C(=O)O)c2)ccc1OCc1ccc(Br)cc1	-2	-1	-8	3	53*
CC(=NNC(=S)Nc1cccc(C)c1)c1ccccn1	.	116*	.	12	.
Cc1ccc(S(=O)(=O)Nc2ccc3c(c2)CC(=O)N(C(C)CO)CC(C)C(CN(C)Cc2ccc4c(c2)OCO4)O3)cc1 (stereo not given)	-1	.	4	.	.
COc1ccc(-c2nc3oc4cc(OC)ccc4c(=O)c3c(=O)n2Cc2ccco2)cc1	28	1	98*	-2	-22
CC1=C(C(=O)Nc2ccc(CC(=O)NCc3ccccc3C)cc2)SCCO1	2	0	5	2	23
COc1ccc(C2C=CCN(C(=O)NC(C)C)CC(=O)N2Cc2ccc(F)cc2)cc1 (stereo not given)	-1	.	-3	.	.
CCOc1ccc(N2C(=O)CSC2=NNC(=O)COc2ccc3ccccc3c2)cc1	3	.	11	.	.
O=C(O)Cc1ccc(N2N=C(c3ccccc3)CC2=O)cc1	.	.	.	-1	.
COc1ccc(CCNc2c(C)c(C)nc3ncnn23)cc1	6	0	17	22	54*
Cc1ccccc1NC(=O)CCC(=O)NN=Cc1cc([N+](=O)[O-])ccc1O	95*	.	85*	.	.
OCC[C@@H]1C[C@@H](O)[C@H](O)[C@@]2(Cc3ccccc3CO2)O1	.	46*	.	4	21
C#CCOCCOCCOCCNc1nc(N2CCN(C(=O)C(C)n3cc(CCC(=O)O)nn3)CC2)nc(N2CCN(C(=O)C(CCCCN)n3cc(CCCC)nn3)CC2)n1 (stereo not given)	3	.	2	.	.
CS(=O)(=O)Nc1ccc(-c2cc(C=C3SC(N)=NC3=O)c[nH]c2=O)cc1	-3	.	-4	.	.
O=c1oc(C(O)c2ccccc2)cc2ccccc12 (stereo not given)	4	.	-1	.	.
COc1ccc(C=CC(=O)OCC(=O)NCC2CCCO2)cc1 (stereo not given)	8	.	8	.	.
CC[C@]1(O)CC2CN(CCc3c([nH]c4ccccc34)[C@@](C(=O)OC)(c3cc4c(cc3OC)N(C=O)C3[C@@](O)(C(=O)OC)C(OC(C)=O)[C@]5(CC)C=CCN6CC[C@]43C65)C2)C1 (stereo not given in full)	7	.	-6	.	.
Brc1ccc(-n2cnc(-c3ccccc3)c2)cc1	10	1	-5	-3	57*
CC(C)(C)c1nc(NC(=O)Nc2ccccc2)sc1Br	97*	0	92*	9	5
CC(C)(C)OC(=O)N1CCC(N[C@@H](Cc2c[nH]c3ccccc23)C(=O)NCC(c2ccccc2)c2ccccc2)(C(=O)NC2CCCCC2)CC1	.	.	.	12	.
COc1cc2cnc(-c3ccccc3)c(-c3ccc(C(F)(F)F)cc3)c2cc1OC	100*	5	101*	1	.
COc1cccc(Nc2nc(-c3ccccc3)nc3ccccc23)c1	57	38*	91*	6	.
CC(C)=CCc1c(-c2ccc(O)cc2O)oc2c3c(cc(O)c2c1=O)OC(C)(C)C=C3	97*	.	99*	.	.
COCc1ccc(C(=O)N2CCC(CCC(=O)Nc3cccc(C)c3)CC2)s1	1	14	13	10	5
COC(=O)C1=C(C)OC(N)=C(C#N)C1c1c(C)nn(C)c1C (stereo not given)	6	68*	14	6	4
COc1ccc(CN2CCN(Cc3ccc4cc(F)ccc4n3)CC2CCO)c(C)c1C (stereo not given)	-2	-1	-5	0	51*

Compound activity deposited in PubChem BioAssay by several laboratories.
